The list is not random: actives were taken first. Their share in the collection is about 5.7%.
A549 viability – A549 cytotoxicity, counter-screen for Nrf2 inhibitors | A549 ARE-Fluc cells, CellTiter-Fluor viability, 18-24 h | hit rate 0.16% among 390,000 | Potency, µM (top dose mostly 46 µM), for the others: top-dose activity change, negative = cytotoxicity, usual class: inhibitors; also: potency is read from the fitted curve at half-maximal effect
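Cytotoxicity counterscreen: CellTiter-Fluor fluorescence was measured in A549 ARE_Fluc cells after 18-24 h of compound exposure in a concentration series. The subsequent BugLite luminescent read reports ARE-luciferase activity.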
KB-3-1 tox – KB-3-1 parental cell cytotoxicity; Potency, µM (top dose mostly 46.1 µM), actives largely listed as cytotoxic; hit rate 1.4% among 400,000; KB-3-1 viability, CellTiter-Glo ATP luminescence, 72 h; AID 1347075; also: potency is read from the fitted curve at half-maximal effect; nearly all actives have a fitted effect of over 60% in size
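Using CellTiter-Glo luminescence, growth of non-resistant KB-3-1 adenocarcinoma cells is assessed 72 h after pin-tool compound addition at 37 °C. Normalized responses across the concentration series yield fitted curves.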
PI4K2A inh – inhibitors of human PI4K2A | purified PI4K2A, ADP-Glo luminescence, 1 h; active compounds read low | activity change, negative = inhibition, % at 76.9 µM | AID 1346378 | hit rate 0.13% among 420,000; in the data active = activity change below about -50%; inconclusive = mostly about -30% to -49%;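 also: -100% = wells without enzyme as full effect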
Target sequence (Q9BTU6 whole entry, looked up): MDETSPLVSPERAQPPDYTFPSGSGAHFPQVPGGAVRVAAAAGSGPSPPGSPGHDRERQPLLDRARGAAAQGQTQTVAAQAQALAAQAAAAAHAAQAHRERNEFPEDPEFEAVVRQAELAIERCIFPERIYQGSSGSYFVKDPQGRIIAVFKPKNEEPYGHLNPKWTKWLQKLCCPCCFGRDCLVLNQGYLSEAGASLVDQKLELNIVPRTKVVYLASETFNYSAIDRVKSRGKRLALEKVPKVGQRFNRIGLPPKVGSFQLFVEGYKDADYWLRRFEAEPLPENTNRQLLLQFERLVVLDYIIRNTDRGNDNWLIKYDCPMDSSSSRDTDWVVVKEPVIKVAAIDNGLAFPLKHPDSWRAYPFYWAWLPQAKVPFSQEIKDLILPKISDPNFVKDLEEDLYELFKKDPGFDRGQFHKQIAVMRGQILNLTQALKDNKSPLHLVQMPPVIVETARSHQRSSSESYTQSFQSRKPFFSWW
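ADP-Glo luminescence measured ADP generated by PI4K2A enzyme (4 ug/mL before mixing) with 1.2 mM PI substrate (pre-mix) and 300 microM ATP (pre-mix). Tris pH7.5 buffer with MgCl2, Triton X-100; 1 h reaction at ambient temperature.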
KB-V1 MDR tox – KB-V1 MDR subline cytotoxicity. KB-V1 MDR cells viability, CellTiter-Glo, 72 h. Potency, µM (doses to about 46.1 µM), usual class: cytotoxic. hit rate 3.4% among 400,000. AID 1347076; also: potency is read from the fitted curve at half-maximal effect; nearly all actives have a fitted effect of over 60% in size
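KB-V1 cells (P-gp-expressing MDR subline of KB-3-1) in phenol-red-free DMEM with 10% FBS were exposed to library compounds over a concentration series for 72 h at 37 degrees C. Viability read by CellTiter-Glo luminescence; concentration-effect curves fitted after normalization.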
Giardia killer – Giardia lamblia killing | Giardia lamblia trophozoite viability | activity change, % at 7.66 µM, hits read low | hit rate 0.15% among 340,000 | AID 540267; in the data active = activity change below about -80%; inconclusive = between about -30% and that limit;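 also: parasites exposed to compound for two days anaerobically before the ATP read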
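Viability, read as ATP luminescence: trophozoites at 100 cells/well, compound added, 48 hrs anaerobic at 37 deg C, then 15-30 min room-temperature development before reading.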
Nrf2 inh – blocks Nrf2 signaling; A549 ARE-Fluc reporter, luciferase luminescence, 18-24 h; Potency, µM (titrated, usually from 46 µM), inactives show top-dose activity change, negative = inhibition, actives largely listed as inhibitors; hit rate 2.1% among 360,000; also: potency is read from the fitted curve at half-maximal effect; nearly all actives have a fitted effect of over 60% in size
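Reporter: ARE-Fluc in A549. Exposure: 18-24 h, 37 °C, 5% CO2, 5% FBS OPTI-MEM. Readouts: fluorescent cytotoxicity (CellTiter-Fluor), then luminescent Nrf2 signal after BugLite.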
* marks the source's active call; other numbers are inactive results; i = inactive; u = inconclusive; x = no result shown; [ ] = another dose, or the depositor's remark. Unless noted, calls follow the shape of the dose curve; as a rule, active = well fitted curve in the direction sought with a large enough effect; inconclusive = small, poorly fitted or top-dose-only effect, or another doubt; inactive = no such curve, though single readings can be large; an effect the other way counts as inactive or inconclusive. Unless noted, % is scaled to controls: 0 for no effect and ±100 for the full control effect.

SMILES | A549 viability | KB-3-1 tox | PI4K2A inh | KB-V1 MDR tox | Giardia killer | Nrf2 inh
Cn1c(=O)cc(SCC(=O)N2CCCC2)c2ccccc21 | 6% | i | 6 | i | -4 | -13%
COc1c(Br)cc(Br)cc1/C=N/NC(=O)c1cccnc1 | 0% | 16µM* | 0 | i | 5 | -1%
O=C(CCc1ccncc1)NC1CCCc2c1cnn2-c1ccc(F)cc1F (centres undefined) | -10% | i | -6 | i | 14 | 8.2µM*
Cc1ccc(NN2C(=O)C=C(c3ccc(Cl)cc3)C2=O)cc1 | 6% | u | 18 | 12µM* | -2 | 7%
Cc1nc2cc(-c3ccc(Cl)cc3)nn2c(NCCN(C)C)c1C | 3% | i | 3 | i | -96* | u
CCc1cccc(NC(=O)CN2C(=O)COc3ccc(S(=O)(=O)Nc4ccccc4)cc32)c1 | 2% | i | 0 | i | x | -19%
COc1ccc(-c2cccc(C(=O)Nc3ccccc3C)c2)cc1 | 3% | i | -5 | i | -14 | -16%
Cc1c(C(=O)OCC2CCCO2)[nH]c2c1C(=O)CC(c1ccco1)C2 (centres undefined) | 0% | 3.3µM* | -54* | 4.1µM* | -16 | -3%
CCC1CC=CC2C1C(=O)N(Cc1ccccc1)C2c1ccoc1 (centres undefined) | u | x | x | x | 15 | u
COc1ccc(-c2cn3nc(N4CCCC(C(=O)Nc5ccccc5OC)C4)sc3n2)cc1 (centres undefined) | 4% | i | -1 | i | x | u
Cc1ccc(-c2onc(C)c2C)cc1S(=O)(=O)N1CCOc2ccccc21 | 12% | i | -5 | i | 18 | u
COc1ccccc1OCCn1c(=S)[nH]c2ccccc21 | -2% | u | -1 | 23µM* | 5 | u
CCOC(=O)N1CCN(C(=O)CSCC(=O)Nc2nc(-c3ccc(-c4ccccc4)cc3)cs2)CC1 | -15% | u | -1 | i | -1 | u
CCOC(=O)N1CCN(C(=O)c2ccc(S(=O)(=O)Nc3ccc(C)cc3)cc2)CC1 | -16% | 7.3µM* | 1 | 10µM* | -4 | 10µM*
CCN(CC)C(=O)CSc1nc(Cc2ccccc2)nc2ccccc12 | 1% | i | 5 | i | -3 | u
CCN(CC(=O)Nc1c(F)cccc1F)C(=O)CN(C)S(=O)(=O)c1ccc(F)cc1 | -4% | i | 5 | 21µM* | 6 | 4%
O=C(Nc1ccccc1F)c1ccc([N+](=O)[O-])s1 | u | u | -1 | u | u | u
COCCn1c(N)c(C(=O)NCC2CCCO2)c2nc3ccccc3nc21 (centres undefined) | u | i | -21 | u | 3 | u
Cc1ccc(NC(=O)c2ccc(C)c(S(=O)(=O)N3CCCCCC3)c2)cc1 | -5% | u | -3 | 21µM* | x | x
COc1ccc(NC(=O)COc2cccnc2[N+](=O)[O-])cc1OC | 0% | i | -3 | i | -21 | 5%
Cc1ccc(C2(c3ccc(C)cc3)CC2C(=O)Nc2ccc([N+](=O)[O-])cc2O)cc1 (centres undefined) | u | u | 5 | 15µM* | -2 | u
CCc1nc2ccccc2c(C(=O)OCC(=O)Nc2cccc(S(=O)(=O)N3CCOCC3)c2)c1C | u | 21µM* | 1 | 6.5µM* | 10 | x
Cc1ccc(OCCCn2cc(C#N)c3ccccc32)cc1 | 2% | u | 4 | 16µM* | 7 | -10%
CCOC(=O)[C@]12CCCC=C1N(CCCOC)C(=O)[C@@H]2CC(=O)NCc1cccc2ccccc12 | x | x | 3 | x | x | x
C/C(=N/NC(=O)c1cc(-c2cccc([N+](=O)[O-])c2)n[nH]1)c1cccc(O)c1 | 0% | u | -7 | i | 23 | -41%
SMILES | A549 viability | KB-3-1 tox | PI4K2A inh | KB-V1 MDR tox | Giardia killer | Nrf2 inh
CCCNc1ccc(C(=O)OCC)cc1[N+](=O)[O-] | 2% | 16µM* | 2 | 13µM* | -21 | u
Cc1ccc(NC2(c3ccccc3)C(=O)c3ccccc3C2=O)cc1F | -7% | i | -1 | i | x | 8%
O=C(Nc1ccc(Cl)cn1)c1cccc(S(=O)(=O)N2CCCCCC2)c1 | x | u | 5 | u | x | x
Cc1cc(C)cc(-n2cnc3cc(C(=O)NC4CCCCCC4)ccc32)c1 | -14% | x | 0 | x | x | x
COc1ccc(-c2ccc(N(C)C)cc2)cc1[C@H]1[C@@H]2C=CCC[C@@]2(C)C(=O)N1Cc1ccccc1 | 0% | 18µM* | -3 | u | 52 | u
COc1cccc(Cn2ncc3c4sc(S(C)=O)cc4n(C)c3c2=O)c1 (centres undefined) | 9% | x | -3 | x | x | -10%
CCN(CC)CCNC(C(=O)Nc1cc(C(F)(F)F)ccc1Cl)c1ccccc1 (centres undefined) | -10% | i | -2 | u | 26 | -5%
Cn1nnc2c(NCc3ccco3)ncnc21 | x | i | x | i | x | x
CCC(C)N(C(=O)c1oc(=O)c2ccccc2c1-c1ccc(C)cc1)C(C)CC (centres undefined) | x | x | 3 | x | x | x
CCC(=O)NC(C)c1cc(Cl)c2cccnc2c1O (centres undefined) | -2% | 8.2µM* | -7 | i | 18 | -7%
CC(=O)N[C@@H](CCC(=O)O)C(=O)O | x | x | 5 | x | x | x
Cc1cc(C(=O)N/N=C/c2ccc(N(C)C)cc2)c2ccccc2n1 | u | 9.2µM* | 1 | u | 4 | 21%
COc1ccc(OCC(=O)Nc2c3c(nn2C(C)(C)C)CSC3)cc1 | -6% | i | 1 | u | 5 | 12µM*
CCCCN(CCCC)S(=O)(=O)c1ccc(NC(=O)Cc2cccs2)cc1 | u | i | -2 | 5.2µM* | 1 | u
CNC(=O)c1ccc2nc(-c3ccco3)c(-c3ccco3)nc2c1 | -11% | i | x | i | 5 | -28%
COc1cccc(C(=O)NCCS(=O)(=O)N2CCCCC2)c1 | -5% | i | 3 | i | -12 | 6%
COc1ccc(Cn2c(NC(=O)c3ccccc3)nc(Cc3ccccc3)c2Cc2ccccc2)cc1 | x | x | -1 | x | x | x
Nc1ccc(C(=O)OCC(O)CO)cc1 (centres undefined) | x | x | 4 | x | x | x
COc1cc(C(=O)NCCOc2cc(C)ccc2C(C)C)cc(OC)c1OC | -4% | u | 4 | 16µM* | -15 | -60%
CCCCn1nc2cc(C(=O)NCc3cc(C(F)(F)F)cc(C(F)(F)F)c3)ccc2c1OCC | -6% | i | 3 | i | -2 | 18µM*
CN(C)[C@H]1CCN(c2cccc3c2S(=O)(=O)N2CC[C@@H](C2)O3)C1 | x | x | 4 | x | x | x
Cc1occc1C(=O)Nc1ccc2c(c1)OCCO2 | 2% | i | -23 | 13µM* | -11 | u
CCc1nn(CC(=O)Nc2ccc(NC(C)=O)cc2)c(=O)c2cc3sccc3n12 | 8% | i | 1 | u | x | 12%
COC(=O)[C@]12C[C@H](CC(=O)NCC3CCCCC3)C(=O)N(Cc3ccc(Cl)cc3Cl)C1=C[C@H](COCc1ccccc1)O[C@@H]2C | x | x | -2 | x | x | x
Cc1ccc(NC(=O)c2ccc(OCc3c(C)noc3C)cc2)c(C)c1 | -7% | u | 0 | i | 11 | 23µM*

Screening data (PubChem BioAssay)
